Results: a collection of fitness landscapes (doi:10.1016/j.celrep.2020.107928)
The full ranking holds about 81,000 sequences; the median of “one-hybrid fitness for binding parS DNA” is about -0.17, and the highest 2% start at about 0.51. This is one part of a sample in which the highest values are shown more often than they occur.

B1: Caulobacter ParB omega fusion; a variant is named by its letters at X, in order, B8GW30 (parent)
chain: MESVVVGEPGMSEGRRGLGRGLSALLGEVDAAPAQAPGEQLGGSREAPIEILQRNPDQPRRTFREEDLEDLSNSIREKGVLQPILVRPSPDTAGEYQIVAGERAWRAAQRAGLKTVPIMVRELDDLAVLEIGIIENVQRADLNVLEEALSYKVLMEKFERTQENIAQTIGKSXSHVANXMRLLXLPDEVQSYLVSGELTAXHARAIAAAADPVALAKQIIEGGLSVRETEALARKAPNLSAGKSKGGRPPRVKDTDTQALESDLSSVLGLDVSIDHRGSTGTLTITYATLEQLDDLCNRLTRGI

Variants of: B1
Test: one-hybrid fitness for binding parS DNA (scaled: cognate 1, non-cognate 0); higher = stronger binding
Settings: with parS DNA site
Procedure, shortened: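 Fitness is the rescaled log change in variant-to-wild-type read ratio, measured by Illumina sequencing of plasmids before and after bacterial one-hybrid selection. The scale puts cognate at 1 and non-cognate at 0. Selection of Caulobacter ParB libraries, four specificity codons randomised, took place in E. coli USO with a HIS3 reporter, site 19 bp from the promoter, over 48 hours at 37°C on M9-minus-histidine with 0.1 mM IPTG and 5 mM 3-AT.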

Variant | one-hybrid fitness for binding parS DNA
HPDN | ≤ 0.2
KRKQ | ≤ 0.2
KLMV | ≤ 0.2
RVLP | ≤ 0.2
RVLH | 0.229
RVLS | 1.03
TMII | ≤ 0.2
RCVG | 0.991
RPVG | ≤ 0.2
RSVM | 0.265
RSVK | ≤ 0.2
RDVG | ≤ 0.2
RSVG | 0.89
MFMG | ≤ 0.2
RFCF | ≤ 0.2
TLGM | ≤ 0.2
RCGC | 0.97
RMGM | 0.315
RKGR | ≤ 0.2
RSGP | ≤ 0.2
RMGC | 0.952
RDGC | ≤ 0.2
RMGL | ≤ 0.2
RKGF | ≤ 0.2

Variant | one-hybrid fitness for binding parS DNA
RPGC | ≤ 0.2
RKGC | 0.827
RSGH | 0.208
RSGC | 0.956
QVMA | ≤ 0.2
QTTD | ≤ 0.2
LGCG | ≤ 0.2
PLWY | ≤ 0.2
QQVF | ≤ 0.2
HPKR | ≤ 0.2
DNQS | ≤ 0.2
YLEP | ≤ 0.2
MTEN | ≤ 0.2
RRGQ | ≤ 0.2
RAGC | 0.968
RLGC | 0.97
RHGY | 0.429
RRGC | 0.593
RRGR | ≤ 0.2
RLGK | ≤ 0.2
RHGK | ≤ 0.2
RAGY | 0.473
RHGC | 0.896
RAGF | 0.247

Variant | one-hybrid fitness for binding parS DNA
RLGM | 0.352
DSNT | ≤ 0.2
KDLS | ≤ 0.2
GQVC | ≤ 0.2
YDLG | ≤ 0.2
KTAM | ≤ 0.2
RIGM | 0.268
NFGC | ≤ 0.2
RFGC | 0.882
RIGF | 0.234
RIGC | 0.955
RFGR | ≤ 0.2
NLSL | ≤ 0.2
LPEL | ≤ 0.2
PHQK | ≤ 0.2
LEDW | ≤ 0.2
EWQP | ≤ 0.2
ATNC | ≤ 0.2
RPHT | ≤ 0.2
RHHT | 0.869
RHHH | ≤ 0.2
RIHH | ≤ 0.2
RIHP | ≤ 0.2
REHT | ≤ 0.2

Variant | one-hybrid fitness for binding parS DNA
RMHH | 0.274
RMHP | ≤ 0.2
RIHT | 0.936
RMHT | 0.946
RHHP | ≤ 0.2
RCHT | 0.906
RGFW | ≤ 0.2
HQMY | ≤ 0.2
VSHP | ≤ 0.2
WWRR | ≤ 0.2
RVEY | 0.353
LLVS | ≤ 0.2
PHSW | ≤ 0.2
HGMV | ≤ 0.2
SLSC | ≤ 0.2
PKWC | ≤ 0.2
SQSD | ≤ 0.2
HHCS | ≤ 0.2
CACK | ≤ 0.2
TVNL | ≤ 0.2
YQLS | ≤ 0.2
RTHM | 0.317
RTHK | ≤ 0.2
RSHD | ≤ 0.2

Variant | one-hybrid fitness for binding parS DNA
RTHT | 0.908
RSHN | 0.412
RSHT | 0.876
PPLK | ≤ 0.2
HGKG | ≤ 0.2
TTRW | ≤ 0.2
YNRL | ≤ 0.2
YMLS | ≤ 0.2
RSKR | ≤ 0.2
RDKG | 0.274
RCKG | 0.89
RPKG | ≤ 0.2
RSKG | 0.944
RSKQ | ≤ 0.2
NLKV | ≤ 0.2
YAAA | ≤ 0.2
TCWR | ≤ 0.2
WDTT | ≤ 0.2
VAYM | ≤ 0.2
AACS | ≤ 0.2
GVIV | ≤ 0.2
RGFH | ≤ 0.2
RGAH | ≤ 0.2
RGFD | ≤ 0.2

Variant | one-hybrid fitness for binding parS DNA
RGAS | 0.734
RGAD | ≤ 0.2
RGFS | 0.584
QGMN | ≤ 0.2
VPQV | ≤ 0.2
SYEL | ≤ 0.2
RWYS | 0.803
RWIS | 0.609
RWWF | ≤ 0.2
RWID | ≤ 0.2
RWPS | 0.444
RWSS | 0.912
RWSP | ≤ 0.2
RWYN | 0.223
RWYH | ≤ 0.2
RWWN | ≤ 0.2
RWWS | 0.644
RWSH | ≤ 0.2
STYW | ≤ 0.2
GPTL | ≤ 0.2
TSHS | ≤ 0.2
QPMV | ≤ 0.2
PMGR | ≤ 0.2
YPVG | ≤ 0.2

Variant | one-hybrid fitness for binding parS DNA
LLPR | ≤ 0.2
RWLH | ≤ 0.2
RWHD | ≤ 0.2
RWLN | 0.313
RWHN | 0.301
RWLS | 0.8
RWGP | ≤ 0.2
RWHS | 0.894
RWGS | 0.68
RWGH | ≤ 0.2
RWND | ≤ 0.2
RWNS | 0.926
RWNH | ≤ 0.2
PKTI | ≤ 0.2
VLLV | ≤ 0.2
HQHT | ≤ 0.2
AWSC | ≤ 0.2
PQNR | ≤ 0.2
MNVS | ≤ 0.2
TRQG | ≤ 0.2
HPNK | ≤ 0.2
VARE | ≤ 0.2
RWCS | 0.756
RWDP | ≤ 0.2

Variant | one-hybrid fitness for binding parS DNA
RWQP | ≤ 0.2
RWQS | 0.868
RWDN | ≤ 0.2
RWDS | 0.76
RWCN | ≤ 0.2
RWRS | 0.955
RWRN | 0.401
RWQH | ≤ 0.2
RWCP | ≤ 0.2
RWRP | ≤ 0.2
CKLV | ≤ 0.2
MLGM | ≤ 0.2
PIWC | ≤ 0.2
MSNM | ≤ 0.2
WLDE | ≤ 0.2
RPVA | ≤ 0.2
RGVA | ≤ 0.2
REVA | ≤ 0.2
RCVA | 0.581
RSVA | 0.515
SKAI | ≤ 0.2
SIHL | ≤ 0.2
MVSE | ≤ 0.2
GMRV | ≤ 0.2

Variant | one-hybrid fitness for binding parS DNA
ETNG | ≤ 0.2
CGAE | ≤ 0.2
RCKS | 0.836
RSKH | 0.274
RPKS | ≤ 0.2
RSKD | ≤ 0.2
RCKD | ≤ 0.2
RSKS | 0.883
AQTD | ≤ 0.2
DWLL | ≤ 0.2
YIPE | ≤ 0.2
CIRT | ≤ 0.2
PNRV | ≤ 0.2
RGVC | 0.445
RGCK | ≤ 0.2
RGLR | ≤ 0.2
RGIC | 0.422
RGLC | 0.537
RGLM | ≤ 0.2
RGPC | 0.217
RGYC | 0.527
RGKC | 0.833
RGCC | 0.534
RGCF | ≤ 0.2

Variant | one-hybrid fitness for binding parS DNA
RGKH | ≤ 0.2
ESDG | ≤ 0.2
QSSQ | ≤ 0.2
TSPP | ≤ 0.2
RRPY | 0.315
GLPL | ≤ 0.2
LLVN | ≤ 0.2
YATP | ≤ 0.2
THMC | ≤ 0.2
ASRN | ≤ 0.2
HKPA | ≤ 0.2
RGHC | 0.59
RGHY | ≤ 0.2
RGDC | 0.467
RGAQ | ≤ 0.2
RGWC | 0.504
RGAC | 0.584
RGHR | ≤ 0.2
RGNN | 0.321
RGNC | 0.716
RGRC | 0.798
RGFC | 0.454
RGEC | 0.449
SREL | ≤ 0.2

Variant | one-hybrid fitness for binding parS DNA
FTNN | ≤ 0.2
MTRS | ≤ 0.2
DMPV | ≤ 0.2
RDMM | ≤ 0.2
LDNS | ≤ 0.2
QVVM | ≤ 0.2
RGGC | 0.594
RGGM | ≤ 0.2
RGQF | ≤ 0.2
RGQK | ≤ 0.2
RGSC | 0.672
RGGR | ≤ 0.2
RGSF | ≤ 0.2
RGQC | 0.649
RGSK | ≤ 0.2
AAYP | ≤ 0.2
DGHR | ≤ 0.2
WKKW | 0.229
LCSR | ≤ 0.2
YTPT | ≤ 0.2
AYYS | ≤ 0.2
SYRV | ≤ 0.2
VSYR | ≤ 0.2
NTNS | ≤ 0.2

Variant | one-hybrid fitness for binding parS DNA
RWLA | 0.384
DTLA | ≤ 0.2
RALA | 0.612
RMLA | 0.609
RPLA | ≤ 0.2
NTLA | ≤ 0.2
RCLA | 0.609
NALA | ≤ 0.2
RTLA | 0.595
NMLA | ≤ 0.2
PNHR | ≤ 0.2
LLEW | ≤ 0.2
GIRG | ≤ 0.2
DQFS | ≤ 0.2
PYSY | ≤ 0.2
GART | ≤ 0.2
NSRV | ≤ 0.2
IMIV | ≤ 0.2
ICQC | ≤ 0.2
NHLA | ≤ 0.2
RSLA | 0.591
RFLA | 0.533
DHLA | ≤ 0.2
DFLA | ≤ 0.2

Variant | one-hybrid fitness for binding parS DNA
RELA | ≤ 0.2
DLLA | ≤ 0.2
SFLA | ≤ 0.2
RHLA | 0.533
RLLA | 0.605
RNLA | 0.452
RDLA | ≤ 0.2
YYAL | ≤ 0.2
HRNR | ≤ 0.2
VLTI | ≤ 0.2
QANF | ≤ 0.2
MFMS | ≤ 0.2
QQVT | ≤ 0.2
TCGR | ≤ 0.2
KIYR | ≤ 0.2
FHCT | ≤ 0.2
NRQF | ≤ 0.2
THLI | ≤ 0.2
